Results filed as inconclusive are left out. The source made the active and inactive calls. Unless noted, the call rests on the fitted dose curve; in most records, active means well fitted curve in either direction with a large enough effect (not every such curve was filed as active); inconclusive means small, poorly fitted or top-dose-only effect, or another doubt; inactive means flat fitted curve, though single readings scatter.

Assay [1] addresses Lysosomal acid glucosylceramidase (Homo sapiens) (UniProt P04062). In words: Glucocerebrosidase-p2 (AID 348; in the data active means potency below about 10 µM; further: potency means the concentration at half of the fitted maximal effect). The note with it: purified GBA, blue fluorogenic substrate, 40 min. An outline of the steps:
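Compounds titrated from 0.6 nM upwards against 0.2 nM enzyme in pH 5.9 citric acid/KH2PO4, taurocholate, tween-20; blue fluorogenic substrate 80 uM, 40 min room temperature, stopped and read Ex 365/Em 440 for AC50.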

A short description of assay [2]: AP1 Signaling Pathway (AID 357).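 Further: ME-180 reporter cells stimulated with EGF at its EC50 level; on the % scale 0 is the no-effect control and ±100 the full control effect.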 Particulars: ME-180 AP-1-bla reporter, EGF-induced, beta-lactamase ratio, 5 h; at 7.69 µM (top of the series) unless noted. An outline of the steps:
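AP-1-bla ME-180 cells, Opti-MEM + 0.5% dialyzed FBS, plated overnight 37 °C. Cpd titration + EC50 EGF, 5 h 37 °C. CCF4 2.5 h RT; ex 405, em 460/530 ratio → %activity, AC50.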

Assay [3] concerns the target Cytochrome P450 1A2 (Homo sapiens) (UniProt P05177). In words: p450-cyp1a2 (AID 410; calls by dose curve; further: potency means the concentration at half of the fitted maximal effect;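 on activity change, negative = inhibition: -100% = full effect of reference inhibitor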). The note with it: recombinant CYP1A2, luciferin-ME demethylation, luminescence; series mostly up to 57 µM. An outline of the steps:
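Inhibition was calculated relative to 57 uM furafylline (full inhibition). The reaction used human CYP1A2 at 20nM with Luciferin-ME at its Km, 100uM, driven by an NADPH-regenerating system for 60 min at room temperature.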

Assay [4] is described as follows: NFAT Signaling Pathway (AID 444).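 Further: carbachol stimulus at about its EC50 of 1 µM final; on the % scale 0 is the no-effect control and ±100 the full control effect.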 The note with it: Jurkat NFAT-bla M1, carbachol, beta-lactamase ratio, 5 h; at 7.69 µM (top of the series) unless noted. An outline of the steps:
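Jurkat cells carrying an NFAT-driven β-lactamase reporter and co-transfected muscarinic M1 receptor were treated with compound plus carbachol (1 uM final, an EC50 level) for 5 h at 37 °C. CCF4 loading followed for 1 h at RT; 460/530 nm ratio gave %activity.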

A short description of assay [5]: Stat Signaling Pathway (AID 446).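 Further: ME-180 cervical cancer cells given 40 pM IL-6 alongside compound; SIE-controlled beta-lactamase reporter measured as 460/530 nm FRET emission ratio; on the % scale 0 is the no-effect control and ±100 the full control effect.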 The note with it: ME-180 SIE beta-lactamase reporter, IL-6 stimulated, 5 h; at 7.69 µM (top of the series) unless noted. An outline of the steps: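 Reporter line: ME-180 cervical carcinoma, SIE-beta-lactamase. Treatment: compound with 40 pM IL-6, 5 hrs, 37 C, in low-serum OPTI-MEM with 10 mM HEPES pH 7.3. Detection: 460/530 nm fluorescence.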

Assay [6] has as its target Glucocorticoid receptor (Homo sapiens) (UniProt P04150). The assay can be described thus: GR-EFC Redistribution (AID 451; calls by dose curve; further: potency means the concentration at half of the fitted maximal effect). The note with it: CHO-K1 GR-EFC translocation, beta-gal luminescence, 2 h. An outline of the steps: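 CHO-K1 cells stably expressing nuclear-localized β-gal enzyme acceptor and GR fused C-terminally to the enzyme donor fragment; ligand-driven nuclear translocation restores β-gal by complementation. Compounds titrated up to 46 uM final, 2 h at 37 °C; luminescence read.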

Assay [7] has as its target Mitogen-activated protein kinase 10 (Mus musculus) (UniProt Q61831). The assay can be described thus: JNK3 AlphaScreen Assay (AID 530).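 Further: kinase came from lysate of stimulated human HepG2 cells; on the % scale 0 is the no-effect control and ±100 the full control effect.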 Particulars: JNK3 lysate, c-Jun phosphorylation; series mostly up to 57.1 µM. An outline of the steps: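 JNK3 came from HepG2 lysates pre-activated with IL-1beta and TNF-alpha and phosphorylated biotinylated GST-cJun (1-79) at 10 uM ATP, pH 7.6, room temperature. Compounds were titrated. AlphaScreen signal used anti-phospho-cJun (Ser73) antibody.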
(Bead proximity is the source of the signal in Alpha formats.)

In assay [8] the target is 3',5'-cyclic-AMP phosphodiesterase 4B (Homo sapiens) (UniProt Q07343). In words: qHTS Assay for Inhibitors of PDE-IV (AID 607; active means well fitted activation curve with a large enough effect in the main read-out, with a control signal flat, not every such curve was filed as active; further: % of control where 0% means no effect). Particulars: HEK293 ACTOne CNG channel cells, membrane potential fluorescence; series mostly up to 22.9 µM. An outline of the steps:
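Cell-based read-out of cAMP via a modified cyclic nucleotide-gated channel and membrane potential dye (535/590 nm) in HEK293 cells expressing PDE4 endogenously. Compounds tested up to 22.9 uM final; 100 uM RO 20-1724 reference.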
In general terms: Quantitative high-throughput screening tests each substance at several concentrations.

The target of assay [9] is Cytochrome P450 3A4 (Homo sapiens) (UniProt P08684). The assay can be described thus: qHTS Assay for Activators of Cytochrome P450 3A4 (AID 885; active means well fitted curve in the direction sought with a large enough effect; an effect the other way counts as inactive or inconclusive; further: nearly all actives have a fitted effect of over 65% in size). The note with it: recombinant CYP3A4, Luciferin-PPXE luminescence, 60 min; series mostly up to 57.1 µM. An outline of the steps: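 Signal was normalized against complete inhibition by 57 uM ketoconazole. The reaction used 20nM CYP3A4 with 25uM Luciferin-PPXE, 10-min compound preincubation and a 60-min NADPH-supported step at RT.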

The target of assay [10] is Cytochrome P450 2D6 (Homo sapiens) (UniProt P10635). In words: qHTS Assay for Inhibitors and Substrates of Cytochrome P450 2D6 (AID 891; active means well fitted curve in the direction sought with a large enough effect; an effect the other way counts as inactive or inconclusive; further: potency means the concentration at half of the fitted maximal effect; nearly all actives have a fitted effect of over 60% in size). Particulars: recombinant CYP2D6, luciferin-ME EGE luminescence; series mostly up to 57.1 µM. An outline of the steps: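 Human CYP2D6 (5 nM) with 30 uM Luciferin-ME EGE (at Km) in 100 mM KPO4, compound preincubated 10 min, then NADPH regeneration system for 60 min at room temperature. Luciferin read by luminescence; normalized to 1.43 uM quinidine.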

Assay [11] is described as follows: qHTS Assay for Identification of Small Molecule Agonists for Hypoxia Response Element Signaling Pathway (AID 914; active means well fitted activation curve with a large enough effect in the signal ratio, with a control signal flat, not every such curve was filed as active; the % refers to the signal ratio; further: % of control where 0% means no effect). Particulars: ME-180 (cervical carcinoma) HRE-bla reporter, beta-lactamase ratio, CoCl2, 17 h; activation: stronger effect = higher value. An outline of the steps:
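ME-180 cells carrying an HRE-driven beta-lactamase reporter were treated with compounds in a titration series plus an EC50 level of CoCl2 for 17 h at 37 degrees Celsius; CCF4 readout as the 460nm/530nm ratio gave AC50 values.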

Assay [12] can be described thus: qHTS Assay for Lipid Storage Modulators (AID 1519; calls by dose curve). The note with it: Drosophila S3 cells, BODIPY lipid droplet/cell ratio, laser cytometry, cells loaded with oleic acid; for activity change, negative = inhibition: at 57.5 µM (top of the series). An outline of the steps:
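Cells seeded at 5,000 per well were treated with compounds over a concentration series and loaded with oleic acid (400 uM, as added). Lipid droplet fluorescence (488 nm excitation, 500-530 nm channel) was read by laser-scanning cytometry and normalized to 20 uM Triacsin C.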

Assay [13] can be described thus: Primary qHTS for small molecule stabilizers of the endoplasmic reticulum resident proteome: Secreted ER Calcium Modulated Protein (SERCaMP) assay (AID 1508630; active means well fitted curve in the direction sought with a large enough effect; an effect the other way counts as inactive or inconclusive; further: on the % scale 0 is the no-effect control and ±100 the full control effect). The note with it: SH-SY5Y GLuc-SERCaMP (Gaussia luciferase released on ER calcium loss) secretion, thapsigargin, luminescence; series mostly up to 38.4 µM. An outline of the steps:
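GLuc-SERCaMP-expressing SH-SY5Y cells, pretreated 16 h with compound, are challenged with thapsigargin to empty ER calcium stores; after 4 h, coelenterazine is added directly to the medium and luminescence is imaged.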

Assay [14] addresses Cytochrome P450 2C19 (Homo sapiens) (UniProt P33261). The assay can be described thus: qHTS Assay for Inhibitors and Substrates of Cytochrome P450 2C19 (AID 899; active means well fitted curve in the direction sought with a large enough effect; an effect the other way counts as inactive or inconclusive; further: nearly all actives have a fitted effect of over 60% in size; further: potency means the concentration at half of the fitted maximal effect). The note with it: recombinant CYP2C19, luciferin-H EGE luminescence; series mostly up to 57.1 µM. An outline of the steps:
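In 50mM KPO4, the reaction held 5nM enzyme and KM-level (10uM) Luciferin-H EGE; it ran 60 min at 37C after NADPH regeneration and a 10 min compound preincubation. Luminescence values were scaled to 57uM ketoconazole as complete inhibition.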

Setting [15] is: measured here: cell count channel max response.
The mark [16] stands for this setting: measured here: lipid channel max response.

Cytochrome P450 1A2 (Homo sapiens), sequence (P05177 whole entry, looked up): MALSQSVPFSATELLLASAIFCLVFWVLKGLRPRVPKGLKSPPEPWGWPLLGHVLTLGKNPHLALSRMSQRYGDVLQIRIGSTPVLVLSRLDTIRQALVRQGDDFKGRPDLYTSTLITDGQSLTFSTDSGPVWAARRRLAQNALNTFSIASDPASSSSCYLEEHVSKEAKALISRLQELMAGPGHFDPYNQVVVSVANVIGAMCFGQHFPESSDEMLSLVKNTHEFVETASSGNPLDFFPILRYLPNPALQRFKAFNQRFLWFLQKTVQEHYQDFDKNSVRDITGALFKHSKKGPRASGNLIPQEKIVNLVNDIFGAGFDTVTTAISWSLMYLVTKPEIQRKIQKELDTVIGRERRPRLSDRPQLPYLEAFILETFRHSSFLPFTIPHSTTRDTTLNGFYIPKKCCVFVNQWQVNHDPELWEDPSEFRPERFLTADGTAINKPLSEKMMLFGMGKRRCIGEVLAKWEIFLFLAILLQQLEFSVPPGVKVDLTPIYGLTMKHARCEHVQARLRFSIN
Lysosomal acid glucosylceramidase (Homo sapiens), sequence (P04062 whole entry, looked up): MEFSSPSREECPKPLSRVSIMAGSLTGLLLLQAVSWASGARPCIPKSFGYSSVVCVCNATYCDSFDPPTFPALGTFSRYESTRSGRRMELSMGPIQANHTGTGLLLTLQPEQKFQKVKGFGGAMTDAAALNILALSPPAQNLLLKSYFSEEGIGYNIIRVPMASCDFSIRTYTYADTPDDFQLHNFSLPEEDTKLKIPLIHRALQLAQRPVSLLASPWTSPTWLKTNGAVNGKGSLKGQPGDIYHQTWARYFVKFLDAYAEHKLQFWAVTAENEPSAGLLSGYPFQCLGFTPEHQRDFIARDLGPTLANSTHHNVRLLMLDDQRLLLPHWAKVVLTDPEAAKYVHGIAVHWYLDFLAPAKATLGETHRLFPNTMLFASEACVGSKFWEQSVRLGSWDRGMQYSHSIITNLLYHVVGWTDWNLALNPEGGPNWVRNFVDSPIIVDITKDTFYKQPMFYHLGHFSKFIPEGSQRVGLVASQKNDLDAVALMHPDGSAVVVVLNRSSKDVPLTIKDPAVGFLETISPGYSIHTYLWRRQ
Cytochrome P450 3A4 (Homo sapiens), sequence (P08684 whole entry, looked up): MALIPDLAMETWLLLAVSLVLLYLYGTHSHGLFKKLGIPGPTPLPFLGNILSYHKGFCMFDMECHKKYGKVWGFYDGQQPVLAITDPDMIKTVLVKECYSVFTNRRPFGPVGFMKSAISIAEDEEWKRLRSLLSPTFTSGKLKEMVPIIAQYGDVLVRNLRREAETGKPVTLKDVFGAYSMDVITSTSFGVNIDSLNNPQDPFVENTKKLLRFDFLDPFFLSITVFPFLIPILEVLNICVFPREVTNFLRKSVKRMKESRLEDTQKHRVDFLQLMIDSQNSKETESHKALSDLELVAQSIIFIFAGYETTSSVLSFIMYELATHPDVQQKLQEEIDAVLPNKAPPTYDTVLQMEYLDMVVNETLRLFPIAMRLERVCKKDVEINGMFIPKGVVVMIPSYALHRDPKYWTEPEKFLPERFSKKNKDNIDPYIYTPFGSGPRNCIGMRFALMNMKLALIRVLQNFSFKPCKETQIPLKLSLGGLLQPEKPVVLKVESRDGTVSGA
3',5'-cyclic-AMP phosphodiesterase 4B (Homo sapiens), sequence (Q07343 whole entry, looked up): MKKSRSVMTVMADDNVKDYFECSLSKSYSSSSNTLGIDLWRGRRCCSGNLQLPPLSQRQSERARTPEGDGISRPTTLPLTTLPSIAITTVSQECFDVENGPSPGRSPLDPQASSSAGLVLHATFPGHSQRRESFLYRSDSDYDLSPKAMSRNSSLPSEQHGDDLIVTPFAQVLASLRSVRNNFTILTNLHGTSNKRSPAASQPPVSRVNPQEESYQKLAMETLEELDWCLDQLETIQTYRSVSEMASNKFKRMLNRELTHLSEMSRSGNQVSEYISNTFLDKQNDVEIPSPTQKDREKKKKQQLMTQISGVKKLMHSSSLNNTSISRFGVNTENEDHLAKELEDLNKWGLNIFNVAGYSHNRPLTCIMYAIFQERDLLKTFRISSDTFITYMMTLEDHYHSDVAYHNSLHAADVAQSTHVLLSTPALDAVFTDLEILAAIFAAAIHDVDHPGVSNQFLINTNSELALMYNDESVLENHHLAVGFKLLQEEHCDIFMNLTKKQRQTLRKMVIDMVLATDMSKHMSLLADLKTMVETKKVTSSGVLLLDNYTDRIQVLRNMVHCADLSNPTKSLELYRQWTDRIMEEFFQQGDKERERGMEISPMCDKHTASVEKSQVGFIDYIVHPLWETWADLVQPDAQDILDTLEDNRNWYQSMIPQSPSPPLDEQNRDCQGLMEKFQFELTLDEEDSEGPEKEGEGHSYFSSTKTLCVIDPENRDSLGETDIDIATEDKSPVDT
Glucocorticoid receptor (Homo sapiens), sequence (P04150 whole entry, looked up, the tested form may be a part): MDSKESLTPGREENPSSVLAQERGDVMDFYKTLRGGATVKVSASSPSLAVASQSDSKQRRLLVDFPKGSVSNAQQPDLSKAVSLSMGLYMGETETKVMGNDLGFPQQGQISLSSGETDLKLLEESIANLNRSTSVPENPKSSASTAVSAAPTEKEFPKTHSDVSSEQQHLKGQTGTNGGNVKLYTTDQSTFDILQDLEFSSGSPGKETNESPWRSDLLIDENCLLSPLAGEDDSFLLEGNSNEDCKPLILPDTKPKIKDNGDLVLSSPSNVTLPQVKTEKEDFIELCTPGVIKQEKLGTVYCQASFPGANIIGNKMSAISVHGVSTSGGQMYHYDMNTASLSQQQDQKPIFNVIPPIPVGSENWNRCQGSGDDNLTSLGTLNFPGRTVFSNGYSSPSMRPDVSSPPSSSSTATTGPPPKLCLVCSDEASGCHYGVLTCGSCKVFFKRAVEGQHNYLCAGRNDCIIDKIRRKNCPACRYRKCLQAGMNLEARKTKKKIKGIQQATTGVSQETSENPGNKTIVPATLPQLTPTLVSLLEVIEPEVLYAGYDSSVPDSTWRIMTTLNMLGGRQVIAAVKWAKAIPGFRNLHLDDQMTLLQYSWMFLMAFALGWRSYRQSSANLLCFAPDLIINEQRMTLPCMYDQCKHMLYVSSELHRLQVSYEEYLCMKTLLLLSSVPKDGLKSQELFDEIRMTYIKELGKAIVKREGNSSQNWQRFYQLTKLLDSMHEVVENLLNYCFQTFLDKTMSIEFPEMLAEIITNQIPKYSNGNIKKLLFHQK
Cytochrome P450 2C19 (Homo sapiens), sequence (P33261 whole entry, looked up): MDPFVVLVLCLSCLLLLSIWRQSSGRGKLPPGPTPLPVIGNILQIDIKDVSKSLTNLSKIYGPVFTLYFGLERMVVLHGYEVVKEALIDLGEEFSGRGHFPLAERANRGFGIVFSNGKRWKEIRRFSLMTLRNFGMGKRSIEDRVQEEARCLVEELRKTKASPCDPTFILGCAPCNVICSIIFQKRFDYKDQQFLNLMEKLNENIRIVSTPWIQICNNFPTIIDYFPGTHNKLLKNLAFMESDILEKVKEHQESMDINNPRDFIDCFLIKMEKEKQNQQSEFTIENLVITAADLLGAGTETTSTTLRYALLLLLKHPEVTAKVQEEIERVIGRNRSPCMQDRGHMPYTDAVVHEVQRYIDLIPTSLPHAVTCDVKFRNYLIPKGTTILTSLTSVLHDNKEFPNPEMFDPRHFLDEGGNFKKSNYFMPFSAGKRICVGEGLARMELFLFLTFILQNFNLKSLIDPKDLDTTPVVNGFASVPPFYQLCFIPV
Cytochrome P450 2D6 (Homo sapiens), sequence (P10635 whole entry, looked up): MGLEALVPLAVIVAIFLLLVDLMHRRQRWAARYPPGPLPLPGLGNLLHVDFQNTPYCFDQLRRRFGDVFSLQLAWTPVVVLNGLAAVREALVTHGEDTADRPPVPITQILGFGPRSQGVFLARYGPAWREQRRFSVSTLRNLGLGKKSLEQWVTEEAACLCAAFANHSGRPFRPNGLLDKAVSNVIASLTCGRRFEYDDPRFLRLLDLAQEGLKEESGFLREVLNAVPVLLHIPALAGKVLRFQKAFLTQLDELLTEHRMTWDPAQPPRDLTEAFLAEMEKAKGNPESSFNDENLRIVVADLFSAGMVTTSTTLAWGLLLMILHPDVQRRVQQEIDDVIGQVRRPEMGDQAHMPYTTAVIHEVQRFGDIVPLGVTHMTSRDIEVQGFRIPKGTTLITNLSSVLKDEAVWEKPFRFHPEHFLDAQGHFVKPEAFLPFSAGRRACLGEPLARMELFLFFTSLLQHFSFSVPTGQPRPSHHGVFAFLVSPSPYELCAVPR

As for `O=C(c1csnn1)N1CCC[C@@]2(CCN(Cc3nccs3)C2)C1`, the Potency in assay [1] is > 11.4 µM (inactive); in assay [6], > 46 µM (inactive); in assay [10] it was 5.01 µM (active). Further, the activity change, negative = inhibition in assay [2] was 2.1% (inactive); in assay [4], 2.26% (inactive); in assay [12], 6.67% (inactive). In addition, the Potency entry in assay [3], in assay [8], in assay [9] and in assay [13] was “inactive” each time. Besides, in assay [5], the activity, negative = inhibition was -2.25% (inactive). Besides, the molecule was called inactive in assay [7]. Further, the activation in assay [11] was -0.307% (inactive). Further, the max response in assay [12] (setting [15]) is 15.7%; in assay [12] (setting [16]) it was 25.3%.
For the molecule `CS(=O)(=O)N1CCC[C@@]2(CCN(C(=O)Nc3cccc(F)c3)C2)C1`, the figures for the Potency in assay [1] and in assay [6] were > 11.4 µM (inactive) and > 46 µM (inactive), respectively. Moreover, the activity change, negative = inhibition is -7.6% (inactive) in assay [2], 16.7% (inactive) in assay [4] and 1.83% (inactive) in [12]. For the same molecule, the Potency result in assay [3], in [8], in assay [9] and in assay [13] was “inactive” throughout. The activity, negative = inhibition in assay [5] is -3.89% (inactive). Also, in assay [7], the molecule was classed as inactive. Also, the values for the max response in assay [12] (setting [15]) and in assay [12] (setting [16]) were 1.7% and 6.37%, respectively.
With `COCC(=O)N1CCC2(CCCN(C(=O)Nc3ccc(OC)cc3)C2)CC1`, the results for the Potency in assay [1] and in assay [6] were > 11.4 µM (inactive) and > 46 µM (inactive), respectively. Moreover, the activity change, negative = inhibition in assay [2] was -3.98% (inactive); in assay [4], 13.5% (inactive); in [12], 5.43% (inactive). The Potency result in assay [3], in assay [8], in assay [9], in assay [14] and in assay [13] was “inactive” throughout. Also, the activity, negative = inhibition in assay [5] is -3.45% (inactive). In addition, in assay [7], the call was inactive. Also, the max response in assay [12] (setting [15]) was 13.8%; in [12] (setting [16]), 18.7%.
Take `COc1ccccc1CN1CC[C@@]2(CCCN(C(C)=O)C2)C1`: the Potency in assay [1] was > 11.4 µM (inactive); in assay [6], > 46 µM (inactive); in assay [10] it was 3.16 µM (active). In addition, the activity change, negative = inhibition was -19% (inactive) in assay [2], 19.3% (inactive) in assay [4] and 0.807% (inactive) in [12]. Besides, the Potency entry in [3], in assay [8] and in assay [13] was “inactive” each time. Further, the activity, negative = inhibition in assay [5] is 1.39% (inactive). Further, the result in assay [7] was inactive. Further, the results for the max response in [12] (setting [15]) and in [12] (setting [16]) were -2.53% and -1%, respectively.
As to `O=S(=O)(c1ccccc1)N1CCC2(CCCN(c3ncccn3)C2)CC1`, the Potency in assay [1] is > 11.4 µM (inactive); in assay [3] it was 15.8 µM (active); in assay [6], > 46 µM (inactive); in [14] it was 398 nM (active). Also, the activity change, negative = inhibition is 0.46% (inactive) in assay [2], 5.51% (inactive) in [4] and 7.3% (inactive) in assay [12]. Besides, the activity, negative = inhibition in assay [5] was -0.568% (inactive). Besides, the result in assay [7] was inactive. Besides, the Potency entry in [8], in assay [9] and in [13] was “inactive” throughout. The max response is -5.51% in assay [12] (setting [15]) and 5.88% in assay [12] (setting [16]).
Regarding `COc1ccc(NC(=O)N2CCCC3(CCNCC3)C2)cc1`, the Potency in assay [1] was > 11.4 µM (inactive); in assay [6] it was > 46 µM (inactive). The results for the activity change, negative = inhibition in [2], in assay [4] and in assay [12] were -1.83% (inactive), 1.68% (inactive) and 4.28% (inactive), respectively. The Potency entry in assay [3], in [8], in assay [14] and in [13] was “inactive” each time. In assay [5], the activity, negative = inhibition is 5.73% (inactive). In addition, in [7], the call was inactive. For the same molecule, the max response in assay [12] (setting [15]) is -5.9%; in [12] (setting [16]), 0.941%.
`COc1ccccc1CN1CC2(CCN(C(=O)c3cnccn3)CC2)C1`: the figures for the Potency in assay [1] and in [6] were > 11.4 µM (inactive) and > 46 µM (inactive), respectively. For the same molecule, the results for the activity change, negative = inhibition in assay [2], in [4] and in [12] were 2.43% (inactive), -17.5% (inactive) and 3% (inactive), respectively. The Potency result in assay [3], in [8], in assay [9] and in [13] was “inactive” throughout. In addition, in [5], the activity, negative = inhibition was -6.42% (inactive). The result in assay [7] was inactive. Moreover, the max response in assay [12] (setting [15]) came to 12%; in [12] (setting [16]), 20.3%.

Values taken from PubChem BioAssay (NCATS).
